Measurements: PubChem BioAssay AID1159580 (chemical genetic matrix, 2015)
In all, about 5,500 compounds went through this assay and about 2,000 (36%) were called active. Not shown: some 18% with an inconclusive outcome. No stated cut-off is given here; in the data, active means normalized growth mostly below about 0.91 (no sharp cut-off); inconclusive means no clear call, values can overlap the other calls; inactive means mostly above about 0.92. Some of the results follow.

Test: chemical genetic growth profiling, strain panel (AID 1159580);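 further: tested at 20 µM; growth read once vehicle control cultures reached saturation at 30 °C; 1 = growth at the plate median or of vehicle wells; lower values mean less growth of the strain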
Conditions: growth OD

Measured: normalized growth

O=C1C=C(Cl)CC(c2ccc(C(F)(F)F)cc2)C1 (stereo not given)
inactive: S. cerevisiae deletion strains, locus YAL013W, strain DEP1, active compounds read low 1 | S. cerevisiae deletion strains, locus YBR229C, strain ROT2, active compounds read low 0.988 | S. cerevisiae deletion strains, locus YCL061C, strain MRC1, active compounds read low 1.01 | S. cerevisiae deletion strains, locus YDL101C, strain DUN1, active compounds read low 0.995 | S. cerevisiae deletion strains, locus YDL134C, strain PPH21, active compounds read low 1.03 | S. cerevisiae deletion strains, locus YDR150W, strain NUM1, active compounds read low 1.1 | S. cerevisiae deletion strains, locus YEL061C, strain CIN8, active compounds read low 1.03 | S. cerevisiae deletion strains, locus YGR078C, strain PAC10, active compounds read low 1.01 | S. cerevisiae deletion strains, locus YHR030C, strain SLT2, active compounds read low 0.987 | S. cerevisiae deletion strains, locus YHR087W, strain rtc3, active compounds read low 0.975 | S. cerevisiae deletion strains, locus YJR043C, strain POL32, active compounds read low 1.01 | S. cerevisiae deletion strains, locus YJR075W, strain HOC1, active compounds read low 1.02 | S. cerevisiae deletion strains, locus YKL190W, strain CNB1, active compounds read low 0.983 | S. cerevisiae deletion strains, locus YLR039C, strain RIC1, active compounds read low 0.936 | S. cerevisiae deletion strains, locus YLR058C, strain SHM2 (second series), active compounds read low 0.986 | S. cerevisiae deletion strains, locus YLR085C, strain ARP6, active compounds read low 1.06 | S. cerevisiae deletion strains, locus YLR262C, strain YPT6, active compounds read low 0.94 | S. cerevisiae deletion strains, locus YML094W, strain GIM5, active compounds read low 1.04 | S. cerevisiae deletion strains, locus YMR219W, strain ESC1, active compounds read low 1.01 | S. cerevisiae deletion strains, locus YMR263W, strain SAP30, active compounds read low 0.989 | S. cerevisiae deletion strains, locus YMR307W, strain GAS1, active compounds read low 1.01 | S. cerevisiae deletion strains, locus YNL128W, strain TEP1, active compounds read low 0.987 | S. cerevisiae deletion strains, locus YNL153C, strain GIM3, active compounds read low 0.992 | S. cerevisiae deletion strains, locus YNL298W, strain CLA4 (second series), active compounds read low 0.985 | S. cerevisiae deletion strains, locus YNL322C, strain KRE1, active compounds read low 0.991 | S. cerevisiae deletion strains, locus YNR030W, strain Alg12, active compounds read low 1.02 | S. cerevisiae deletion strains, locus YPL055C, strain LGE1, active compounds read low 1.14 | S. cerevisiae deletion strains, locus YPL241C, strain CIN2, active compounds read low 1.02 | S. cerevisiae deletion strains, locus YPR135W, strain CTF4, active compounds read low 1.03 | S. cerevisiae strains, strain wild type, active compounds read low 0.971
